According to PubChem BioAssay AID770 (SRMLSC, 2007):
Hit rate of the full screen: of about 3,300 compounds, fewer than 10 were called active.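 How the source made its calls: active means growth inhibition above 90% in viable cell count at a single dose; inactive means growth inhibition below 90%.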 These entries were drawn from the full list.

Assay: HT29 colon tumor cell growth inhibition, primary screen, imaging, high content imaging, 24 h, CellTiter-Glo (AID 770);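 on condensed nuclei: share of cells whose nuclear area falls below control median minus 1.5 SD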
Conditions: HT29 cell number by imaging, at 10 µM, stronger effect = higher value; for condensed nuclei: measured here: percent cells with condensed nuclei
[1] = measured here: ATP CellTiter-Glo viability

Structure (SMILES)	growth inhibition	growth inhibition [1] [%]	condensed nuclei [%]
COC(=O)CSc1nc(C)c(C(C)=O)cc1C#N	14.2% (inactive)	-9.13	4.87
CCN1C(=O)CC(N2CCN(c3ccc(OC)cc3)CC2)C1=O (stereo not given)	-5.76% (inactive)	-6.84	4.31
COc1ccc(C=NCCC2(O)CC(C)N(C)CC2C)cc1 (stereo not given)	22.1% (inactive)	-0.31	3.27
CN1CC(=O)Nc2ccc(F)cc2C1=O	2.67% (inactive)	-9.28	13.9
Cc1cc(C)n(Cc2cc(C)c(Cn3nc(C)cc3C)cc2C)n1	-26.1% (inactive)	-2.81	2.58
COc1ccccc1NC(=O)c1c(C)cc(=O)oc1C	2.52% (inactive)	-2.65	1.89
C=C(C)CSC1=C(C#N)C(c2ccsc2)CC(=O)N1 (stereo not given)	-9.27% (inactive)	-4.29	1.96
Cc1cccn2c(=O)c3cc(C(N)=S)c(=N)n(CCCOC(C)C)c3nc12	-47.5% (inactive)	-18.1	3.48
COc1ccc(OC)c(N=C(C)C2=C(O)COC2=O)c1	23.1% (inactive)	7.81	1.86
C=CCOc1ccc(C2/C(=C(\O)c3ccc(F)cc3)C(=O)C(=O)N2CCCN(C)C)cc1 (stereo not given)	12.6% (inactive)	-2.77	0.82
O=C(OCCCN1CCCC1)C1(c2ccccc2)CCCC1	3.8% (inactive)	4.75	5.7
CN1C2C=C3C(C#N)=C(N)C(C#N)(C#N)[C@@H](c4cccs4)C3C1CC2 (stereo not given in full)	-11.2% (inactive)	-11.8	3.15
CC(C)Nc1nc(NC(C)C)nc(N(C)n2cnnc2)n1	-12.4% (inactive)	-9.08	2.84
CN(C)/C=C1\N=C(c2cccs2)OC1=O	21% (inactive)	8.97	2.88
Cc1ccc(NC(=O)Cn2nc(C)c3ccccc3c2=O)cc1	-20% (inactive)	-4.94	3.28
COc1cc(-c2nn3c(COc4ccccc4)nnc3s2)cc(OC)c1OC	56.5% (inactive)	9.54	5.76
CN(CCOC(=O)c1cccc(Br)c1)C(C)(C)C	6.82% (inactive)	3.02	2.48
Nc1nnnn1CC(=O)OCc1cccc(Br)c1	-17.1% (inactive)	-5.1	1.92
CC1CCc2cc(F)cc3c(O)c(C(=O)NCC4CCCO4)c(=O)n1c23 (stereo not given)	12.1% (inactive)	11.9	2.11
OCCN1CCN(CCCN2c3ccccc3Sc3ccc(Cl)cc32)CC1	95.8% (active)	77.7	11.7
O=C(NCCN1CCCCC1)c1ccc(=O)oc1	-6.93% (inactive)	-12.9	2.43
COC(=O)c1n[nH]c2ccccc12	52.2% (inactive)	8.18	5
COc1ccc(C2NC(=O)NC(O)(C(F)(F)F)C2C(=O)c2ccc(F)cc2)cc1 (stereo not given)	-33.6% (inactive)	0.76	2.45
COc1cc(-c2cc(C(F)(F)F)n3ncc(C(=O)O)c3n2)cc(OC)c1OC	-25.6% (inactive)	-14.3	2.49
CC1(C)CC(N(Cc2ccco2)C(=O)Cc2ccccc2)CCO1 (stereo not given)	12.6% (inactive)	0.11	2.03

Structure (SMILES)	growth inhibition	growth inhibition [1] [%]	condensed nuclei [%]
CCC(NC(=O)Nn1cnnc1)(C(F)(F)F)C(F)(F)F	3.51% (inactive)	-0.07	2.8
FC(F)(F)c1cccc(N2CCc3cn[nH]c32)c1	21.1% (inactive)	-4.43	4.2
N#CC1=C(SCC(=O)c2ccc(Cl)cc2)NC2=C(C(=O)CCC2)C1c1ccco1 (stereo not given)	64.2% (inactive)	40	20.2
COCc1[nH]nc2c1C(c1ccccc1OC)C(C#N)=C(N)O2 (stereo not given)	34.7% (inactive)	-0.21	3.93
CN(C)CCCN1c2ccccc2Sc2ccc(C(F)(F)F)cc21	62.5% (inactive)	40.5	4.92
CSC1=C(C#N)C(c2ccc(C)s2)CC(=O)N1 (stereo not given)	22.7% (inactive)	4.49	3.3
O=C1CC(C(=O)O)c2ccccc2N1 (stereo not given)	10.3% (inactive)	0.11	2.67
CCN(CC)C(=O)COn1c(SCC(=O)N(CC)CC)nc2ccccc2c1=O	28.8% (inactive)	-9.22	5.68
CSc1nc(N2CCCC2)c2c(c1C#N)CC(C)(C)OC2	-22.4% (inactive)	-13.8	2.73
CCN(CC)CCNc1nc(-c2ccco2)c2c(c1C#N)CC(C)(C)OC2	0.38% (inactive)	-1.61	4.74
CN1CCN(CCCN2c3ccccc3Sc3ccc(Cl)cc32)CC1	-25.4% (inactive)	-28.5	2.59
CCOC(=O)NC(Nc1cc(C)on1)(C(F)(F)F)C(F)(F)F	-33.3% (inactive)	-14.8	4.42
O=C1OC(Nc2ccc(Br)cn2)c2ccccc21 (stereo not given)	-21.1% (inactive)	2.61	3.37
CCCc1nc2n[nH]c(N)c2c2c1CCCC2	3.73% (inactive)	6.01	3.31
Cn1ncc2nc[nH]c(=O)c21	27.4% (inactive)	0.04	2.08
Cn1c(=O)c2c3c(sc2n2c(SCC(N)=O)nnc12)CC(C(C)(C)C)CC3 (stereo not given)	-4.56% (inactive)	-15.8	3.87
CC(C)CSc1nc(N2CCOCC2)c2c(c1C#N)CC(C)(C)SC2	-12.2% (inactive)	13.9	2.93
CCN(CC)c1ccc2cc(-c3nnc(-c4ccncc4)o3)c(=O)oc2c1	100% (active)	-9.78	2.72
COc1ccc(CNC(=O)[C@H](C)NC(=O)C2CCN(S(=O)(=O)c3ccc(C)cc3)CC2)cc1	-1% (inactive)	-14.3	4.4
Cc1cccn2c(=O)c(/C=C(\C#N)S(=O)(=O)c3ccccc3)c(N3CCN(C)CC3)nc12	5.64% (inactive)	13.3	3.93
Cc1cccc(C)c1OCC(O)CNS(=O)(=O)c1ccccc1C(=O)N1CCOCC1 (stereo not given)	-11.9% (inactive)	-0.31	3.46
COCCOC(=O)C1=C(C)OC(N)=C(C#N)C1c1ccco1 (stereo not given)	13.2% (inactive)	1.7	3.33
Cn1c(NCC(O)c2ccccc2)nc2c1c(=O)n(Cc1ccc(Cl)c(Cl)c1)c(=O)n2C (stereo not given)	46.1% (inactive)	22.7	1.95
COc1cccc2c1C(=O)c1c(O)c3c(c(O)c1C2=O)C[C@@](O)(C(C)=O)C[C@@H]3O[C@H]1C[C@H](N)[C@H](O)[C@H](C)O1	96.9% (active)	33.6	8.82
Cc1ccc(CNc2oc(COc3ccccc3Cl)nc2C#N)cc1	-7.99% (inactive)	-1.41	4.34

Structure (SMILES)	growth inhibition	growth inhibition [1] [%]	condensed nuclei [%]
O=C(O)CCc1cc(I)c(Oc2ccc(O)c(I)c2)c(I)c1	4.78% (inactive)	3.12	4.44
CC(=O)N1CC=C2C(C#N)=C(N)C(C#N)(C#N)[C@H](c3ccoc3)[C@H]2C1	6.78% (inactive)	-12.8	3.16
CC12CN3CC(C)(CN(C1)C3c1ccc(Cl)cc1Cl)C2O (stereo not given)	15% (inactive)	0.64	2.07
COC(=O)COn1c(SCC(=O)OC)nc2ccccc2c1=O	39.9% (inactive)	-6.12	2.06
Cc1c(OCc2ccccc2)c(=O)ccn1Cc1ccccc1	-0.34% (inactive)	-10.9	1.99
COc1nc(NS(=O)(=O)c2ccc(C)cc2)nc(C)c1Cl	9.89% (inactive)	-6.08	2.47
CC1(C)Cc2c(sc3c2C2=NCCN2C=N3)CS1	8.06% (inactive)	0.86	5.47
O=C1NCC(COCC2CC=CCC2)O1 (stereo not given)	12.9% (inactive)	-2.87	2.4
O=S(=O)(c1cccc2nsnc12)N1CCN(C/C=C/c2ccccc2)CC1	-27% (inactive)	4.18	4.32
CCOC(=O)COc1ccc(Oc2nc(C)cc(OC)n2)nn1	-1.19% (inactive)	1.86	5.21
Cc1cc(C)n(-c2ncnc3sc(C)c(C)c23)n1	-10.3% (inactive)	2.85	1.35
Cn1c(=O)c2c(nc(Br)n2CCSc2ncccn2)n(C)c1=O	17.9% (inactive)	6.9	1.48
COc1ccc(S(=O)(=O)N2CCC(N3CCCCC3)CC2)cc1	-21.4% (inactive)	3.08	2.89
CC(C)c1ccc(O)c(N)c1	-26.1% (inactive)	2.95	5.48
Nc1nonc1-c1noc(N2CCOCC2)n1	-12.5% (inactive)	-12.3	1.72
CCOC(=O)C1=C(C)NC(SCC(=O)Nc2nc(C)cs2)=C(C#N)C1c1cccs1 (stereo not given)	7.8% (inactive)	22.8	5.36
COc1ccc(C2CC(=O)C(C=NCCN3CCOCC3)=C(O)C2)cc1 (stereo not given)	30% (inactive)	-14.6	0.91
C/C(=N\O)C(=O)NCCCNCCCN(C)C	28.6% (inactive)	10.3	4.53
COc1ccc(OC)c(NC(=O)CSc2nnc(-c3ccco3)n2-c2ccc(C(=O)O)cc2)c1	5.68% (inactive)	-8.2	4.63
CCOC(=O)c1ccc(-n2c(=O)[nH]c3ccccc3c2=O)cc1	-28.4% (inactive)	-4.1	4.94
CC(C)CC(C(=O)O)C(C)CC(=O)Nc1ccn(-c2ccccc2)n1 (stereo not given)	23.8% (inactive)	-0.54	6.12
COC(=O)c1ccc(C2/C(=C(/O)c3ccc(OC)cc3)C(=O)C(=O)N2c2cc(C)on2)cc1 (stereo not given)	8.36% (inactive)	6.44	3.44
CN(C)CCCN(CCCNC(=O)/C=N/O)Cc1ccccc1	-11.9% (inactive)	-9.76	2.84
O=C1CC(c2ccccc2)NC(=O)N1 (stereo not given)	-5.61% (inactive)	1.46	3.08
COc1cccc2c1C(=O)c1c(O)c3c(c(O)c1C2=O)C[C@@](O)(C(=O)CO)C[C@@H]3O[C@H]1C[C@H](N)[C@H](O)[C@H](C)O1	84.2% (inactive)	0	0
